Calls of active or inactive are those of the source.
Assay: optical density change of DRC41 E. coli – strain DRC41, OD650, 24 h, E. coli filamentation project, primary screen (AID 1093);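 also: MC1000 strain lacking acrAB efflux and sulA so SOS filamentation is blocked; test concentration not given here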
Details: E. coli DRC41 growth, higher = more signal, called active from +8 up or from −8 down

Row | Compound | z-score
1 | C=CCOC(=O)[C@H]1[C@@H]2C(=O)O[C@@H](c3ccccc3)[C@@H](c3ccccc3)N2[C@@H](c2ccc(OCCOC(=O)[C@@H]3C[C@@H]4C(=O)N5CCC[C@H]5C(=O)N4[C@@H]3c3ccc(O)cc3)cc2)[C@]12C(=O)Nc1ccccc12 | 0.621 (inactive)
2 | CC(C)OC(=O)CC(=O)CC(O)c1ccc(C#N)cc1 (stereo not given) | 0.0935 (inactive)
3 | O=C(OCCF)C1=CCC(c2cccc(Cl)c2)O1 (stereo not given) | -0.0288 (inactive)
4 | [N-]=[N+]=NCc1ccccc1[C@@H]1OC(c2ccc(OCCCO)cc2)=N[C@]1(Cc1ccccc1N=[N+]=[N-])C(=O)NCc1ccccc1 | -0.911 (inactive)
5 | COc1ccc(C(O)C2C=CC3C(=O)N(c4ccccc4)C(=O)C3N2Nc2ccc([N+](=O)[O-])cc2)cc1OCc1ccccc1 (stereo not given) | -1.29 (inactive)
6 | Cc1ccccc1C(O)C1C=CC2C(=O)N(C)C(=O)C2N1N1CCCCC1 (stereo not given) | -1.24 (inactive)
7 | COCCOC(=O)N1C(=O)[C@@]2(c3cc(C#CCNC(N)=O)ccc31)[C@H](c1ccccc1OCCO)N1[C@H](c3ccccc3)[C@H](c3ccccc3)OC(=O)[C@H]1[C@@H]2C(N)=O | -0.244 (inactive)
8 | O=C1C2C=CC(C(O)c3cccs3)N(Nc3ccccc3F)C2C(=O)N1c1ccccc1 (stereo not given) | 0.153 (inactive)
9 | COC(=O)C1=CC(CCCO)=CC(C2CC2)N(Cc2sc3ccccc3c2Cl)C=C1C(=O)OC (stereo not given) | 0.404 (inactive)
10 | COCCOC(=O)N1C(=O)[C@@]2(c3cc(C#Cc4ccc(OC)cc4)ccc31)[C@H](C(=O)N1CCN(c3ncccn3)CC1)[C@H]1C(=O)O[C@H](c3ccccc3)[C@H](c3ccccc3)N1[C@@H]2c1ccc(O)cc1 | 0.313 (inactive)
